Screening data (PubChem)
Rows were chosen to be rich in hits. Some 16% of all compounds tested hit in one or more screens of this group.
DT40 TDP1 CPT – qHTS for Inhibitors of human tyrosyl-DNA phosphodiesterase 1 (TDP1): qHTS in cells in presence of CPT; chicken DT40 Tdp1-/-;hTDP1 cells + 20 nM CPT, ATP luminescence, 48 h; Potency, µM (top dose mostly 46.2 µM), for the others: top-dose activity change, negative = growth inhibition, actives largely listed as inhibitors; 420,000 tested, 12% active; AID 686979, 2013; note: potency is the fitted concentration of half-maximal effect; % is set by controls: 0 for no effect and ±100 for the full control effect; nearly all actives have a fitted effect of over 55% in size
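Cell growth measured by CellTiter-Glo luminescence after a minimum 48 h, 37 C compound exposure with 20 nM CPT in Tdp1-knockout DT40 cells stably expressing hTDP1, seeded 400/well; qHTS titration format.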
TDP1 inh – qHTS Assay for Inhibitors of Tyrosyl-DNA Phosphodiesterase (TDP1); AID 485290, 2010; 350,000 tested, 0.28% active; Potency, µM (top dose mostly 130 µM), for inactives: top-dose activity change, negative = inhibition, most hits filed as inhibitors; Tyrosyl-DNA phosphodiesterase 1 (Homo sapiens), Q9NUW8; recombinant TDP1, AlphaScreen DNA substrate cleavage; note: potency is the fitted concentration of half-maximal effect; % is set by controls: 0 for no effect and ±100 for the full control effect; nearly all actives have a fitted effect of over 40% in size
Target sequence (Q9NUW8 whole entry, looked up): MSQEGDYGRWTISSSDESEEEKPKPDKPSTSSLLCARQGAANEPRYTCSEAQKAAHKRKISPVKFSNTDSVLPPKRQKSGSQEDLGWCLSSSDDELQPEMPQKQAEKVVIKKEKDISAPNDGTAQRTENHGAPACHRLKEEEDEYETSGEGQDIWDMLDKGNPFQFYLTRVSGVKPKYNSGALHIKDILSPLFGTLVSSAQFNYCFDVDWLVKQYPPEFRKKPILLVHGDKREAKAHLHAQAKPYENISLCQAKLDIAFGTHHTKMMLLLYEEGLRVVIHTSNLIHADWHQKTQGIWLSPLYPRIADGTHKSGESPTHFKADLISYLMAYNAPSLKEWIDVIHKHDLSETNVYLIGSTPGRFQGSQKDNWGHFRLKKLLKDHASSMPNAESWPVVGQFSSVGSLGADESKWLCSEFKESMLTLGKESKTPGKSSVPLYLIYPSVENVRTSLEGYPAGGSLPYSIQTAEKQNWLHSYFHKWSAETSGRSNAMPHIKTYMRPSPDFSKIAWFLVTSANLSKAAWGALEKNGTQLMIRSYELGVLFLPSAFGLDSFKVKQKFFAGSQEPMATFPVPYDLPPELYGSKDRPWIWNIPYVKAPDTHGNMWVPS
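Compounds were preincubated with Tdp1 (1 nM final) for 15 min at room temperature before substrate (15 nM final) started a 5 min reaction; beads (10 ug/ml final) were then added for 10 min before AlphaScreen detection.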
uPA surface inh – qHTS for Inhibitors of Cell Surface uPA Generation; cell surface uPA generation assay, qHTS; Potency, µM (doses to about 38.3 µM), for inactives: at the top dose activity change, negative = inhibition, actives largely listed as inhibitors; 330,000 tested, 0.31% active; AID 540303, 2011; active = well fitted inhibition curve with a large enough effect; inconclusive = small, poorly fitted or top-dose-only effect; inactive = no such curve, though single readings can be large or run the other way; tested in mouse RAW 264.7 cells; note: potency is the fitted concentration of half-maximal effect; % is set by controls: 0 for no effect and ±100 for the full control effect; nearly all actives have a fitted effect of over 55% in size
DT40 TDP1 no CPT – qHTS for Inhibitors of human tyrosyl-DNA phosphodiesterase 1 (TDP1): qHTS in cells in absence of CPT. DT40 Tdp1-/- hTDP1 cells, no CPT, ATP luminescence, 48 h. Potency, µM (top dose mostly 46.2 µM), for inactives: at the highest dose activity change, negative = growth inhibition, hits mostly inhibitors. 420,000 tested, 15% active. AID 686978, 2013; note: potency is the fitted concentration of half-maximal effect; % is set by controls: 0 for no effect and ±100 for the full control effect; nearly all actives have a fitted effect of over 55% in size
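Camptothecin absent (DMSO only). Human TDP1-complemented DT40 knockout cells, 400 cells/well, 37 °C for minimum 48 hr; ATP measured via CellTiter-Glo, 30 min dark incubation, luminescence.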
miR-21 act – qHTS Assay for Modulators of miRNAs and/orActivators of miR-21 | HeLa miR-21 FLuc reporter, luciferase, 48 h | AID 2288, 2010 | 340,000 tested, under 10 active | Potency, µM (top dose mostly 38.3 µM), without a hit: top-dose activity change, positive = activation, most hits filed as activators;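 note: % of control where 0% means no effect; miR-21 action dims this reporter so a rising signal means less miR-21 action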
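HeLa cells endogenously expressing miR-21, stably carrying CMV-driven firefly luciferase with a downstream miR-21 binding site, 2000 cells/well. Titrations up to approximately 40 uM, 48 hours; luciferase luminescence read.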
Active calls of the source: *; ? = inconclusive; · = no result shown; [ ] = remark or other dose. Unless noted, calls come from the whole dose curve; as a rule, active = well fitted curve in the direction sought with a large enough effect; inconclusive = small, poorly fitted or top-dose-only effect, or another doubt; inactive = no such curve, though single readings can be large; an effect the other way counts as inactive or inconclusive.

SMILES	DT40 TDP1 CPT	TDP1 inh	uPA surface inh	DT40 TDP1 no CPT	miR-21 act
COc1ccc(Cl)cc1-n1c(N)c(C(N)=O)sc1=S	16µM*	-5%	·	21µM*	-4%
COc1nc(Nc2ccc(OC)c(Cl)c2)nc(OC)n1	-14%	1%	-7%	?	-44%
COc1ccc(Cn2c(=O)[nH]c3cc(C(=O)N4CCN(c5cc(Cl)ccc5C)CC4)ccc3c2=O)cc1	15µM*	3%	·	15µM*	-1%
O=S(=O)(Nc1cccc(Cl)c1)c1ccc2[nH]c3c(c2c1)CCCCCC3	16µM*	8%	·	?	?
Cn1c(=O)c2c(nc(NCCO)n2C)n(C)c1=O	-9%	5%	1%	-11%	0%
N#Cc1nc(-c2ccc([N+](=O)[O-])cc2)oc1N1CCCCC1	-8%	·	-1%	-10%	1%
CC(CCc1ccccc1)NC(=O)Cc1ccc(Br)cc1 (stereo not drawn)	1%	·	7%	6%	-9%
COC(=O)c1cc(NC(=O)C2(S(=O)(=O)c3ccc(C)cc3)CC2)cc(C(=O)OC)c1	-14%	5%	4%	?	-7%
COc1ccc(/C=C/C(=O)Nc2ccc3nc4n(c(=O)c3c2)CCCC4)cc1OC	-8%	3%	4%	-1%	-6%
COc1ccc2c(c1)C1(Nc3ccccc3-c3nc4ccccc4n31)C(=O)N2C (stereo not drawn)	?	3%	2%	21µM*	-2%
CCn1cc(CCC(=O)NCc2cccc(OC)c2OC)c2ccccc21	18µM*	·	-4%	16µM*	2%
CC1CCCCN1CC(=O)Nc1ccccc1Sc1ccccc1 (stereo not drawn)	?	3%	13%	?	-9%
O=C(CSCSCC(=O)Nc1ccc2c(c1)OCO2)Nc1ccc2c(c1)OCO2	15µM*	2%	-16%	?	-18%
O=C(Cn1nc(-c2ccccc2)ccc1=O)Nc1ccc(N2CCN(C(=O)c3cccs3)CC2)cc1	?	-3%	-10%	?	12%
N#Cc1ccccc1Cn1c(=O)n(C2CCCC2)c(=O)c2ccccc21	16µM*	4%	-8%	18µM*	-5%
CCCCc1ccc(NC(=S)NN2CCOCC2)cc1	1%	1%	1%	?	-35%
O=C(NCc1ccco1)C1Cc2c(-c3ccccc3Oc3ccccc3)ccnc2O1 (stereo not drawn)	?	·	·	-57%	·
CCCCN1C(=N)N([C@@H](CN2CCC[C@H]2CN2C(N)=NC[C@@H]2Cc2ccccc2)C(C)C)C[C@H]1Cc1ccccc1	?	-7%	5%	16µM*	·
O=C(NNC(=O)C1CCC1)c1ccc(Br)cc1	10%	·	2%	-1%	·
COc1ccc(-c2cnc3c(NC=O)cc(-c4ccoc4)cn23)cc1OC	5.2µM*	·	·	2.9µM*	·
O=C(NC1CCN(Cc2ccccc2)CC1)c1ccc(Cn2c(=S)[nH]c3ccc(N4CCOCC4)cc3c2=O)cc1	?	5%	0%	?	-17%
CC1(CC(=O)N/N=C/c2ccc(-c3ccc(Cl)cc3)o2)OCCO1	-14%	6%	-4%	?	-9%
COc1ccc(-c2c(C#N)c(SCC(=O)Nc3ccc(C)cc3)nc(C)c2C(=O)Nc2ccccc2)cc1	4%	2%[2.28 µM]	·	1%	0%
Cc1ccc(CNC(=O)C23CN(Cc4ccccc4)CC2C(c2ccc([N+](=O)[O-])cc2)=NO3)cc1 (stereo not drawn)	?	3%	24%	?	5%
Cc1ccc(CSCc2ccc(C(=O)NCCCN3CCOCC3)o2)cc1	?	0%	-2%	6.5µM*	2%
SMILES	DT40 TDP1 CPT	TDP1 inh	uPA surface inh	DT40 TDP1 no CPT	miR-21 act
COc1cc2c(cc1OC)C(COc1ccccc1OC)N(C(=O)COc1ccc(Cl)cc1)CC2 (stereo not drawn)	18µM*	5%	·	23µM*	18%
COC(=O)c1ccccc1NC(=O)Cn1nc2n(C)c3ccccc3n2c(=O)c1=O	·	0%	·	·	-2%
COc1ccc(NC(=O)c2ccc(-c3ccc(C)c4ccccc34)o2)cc1	?	-1%	-4%	-2%	-23%
O=C(Nc1cccc(-c2ccc(F)cc2)c1)C1CCCN(C(=O)c2cscn2)C1 (stereo not drawn)	13µM*	3%	-4%	?	-2%
Cc1cc(Nc2ccc(O)cc2)ccc1N	5µM*	7%	·	3.2µM*	·
O=C(O)[C@@H]1CCCN(S(=O)(=O)c2cccc3cccnc23)C1	33%	0%	-3%	-2%	·
CCc1cccc(C)c1NC(=O)CCn1c(=O)c2cccn2c2ccccc21	?	0%	·	23µM*	1%
COc1cc(Nc2c3ccccc3nc3ccccc23)cc(OC)c1OC	7.3µM*	·	-18%	5.2µM*	25%
CCC1CN(C(=O)N2CCC(C(=O)NCc3cccc(C)c3)CC2)c2ccccc2O1 (stereo not drawn)	16µM*	6%	·	21µM*	-1%
COc1cc(CNCCSc2nnnn2C)ccc1OCc1ccc(F)cc1	18µM*	-5%	·	21µM*	9%
Cc1cccc(S(=O)(=O)NC(=O)C2(C)CCN2C(=O)CCC2CCCC2)c1 (stereo not drawn)	-1%	·	·	16%	·
COc1ccc(-n2c(=O)c(-c3cn(C)c4ccccc34)nc3cnc(N4CCOCC4)nc32)cc1	-4%	·	·	12%	·
Cc1c(-c2cc[n+]([O-])cc2)oc2ccc(Br)cc2c1=O	·	-5%	·	·	-33%
COc1ccc(C(CC(=O)Nc2cc([N+](=O)[O-])ccc2OC)c2ccccc2)cc1 (stereo not drawn)	16µM*	2%	5%	?	0%
CC1CCC(NC(=O)Cn2ncc3c4ccccc4n(Cc4ccc(F)cc4)c3c2=O)CC1 (stereo not drawn)	?	0%	·	?	-1%
CCc1nc2ccc(C(=O)Nc3cc(-c4ccccc4)ccc3OC)cn2c1N(C)CCC(C)C	18µM*	·	·	21µM*	·
Cc1c(CNCCCc2ccccc2)c(C(=O)O)c(C)n1Cc1cccc(Cl)c1	?	5%	·	21µM*	5%
O=C(Cc1ccccc1F)OCC(=O)N1CCc2ccccc21	-1%	-8%	-1%	10%	-13%
CCN1CCC(N(Cc2cccc(OC)c2)C(=O)Nc2ccc(C)cc2Cl)CC1	?	-1%	·	18µM*	1%
COc1ccccc1N1CCN(C(=O)c2cc3cc(F)ccc3[nH]2)CC1	?	·	0%	23µM*	-5%
